# PubChem BioAssay (EPA / NIEHS)
# “And” between values parts separate entries of the source, which are not always exact repeats. Equal values may be shown once. A structure can be active in one record and inactive in another. The source made the active and inactive calls. How the source made its calls: active means hit-call score of the fitted dose curve at least 0.9, where 1 is the maximum; inactive means score below 0.9.
# Read-out: Intercellular Adhesion Molecule 1 (ICAM1), ICAM1 (gene 3383)
# Test: BSK_3C_ICAM1: BioMAP Diversity Plus: 3C Assay for Intercellular Adhesion Molecule 1 (ICAM1) Biomarker Activity (AID 2283003)
# Details: primary human endothelial cells (HUVEC); actives raise or lower the signal
# Procedure: BSK_3C is a cell-based, multiplexed-readout assay that uses umbilical vein endothelium, a human vascular primary cell, with measurements taken at 24 hours after chemical dosing in a 96-well plate.BSK_3C_ICAM1 is an assay component measured in the BSK_3C assay. It measures ICAM-1 antibody related to regulation of gene expression using ELISA technology.Data from the assay component BSK_3C_ICAM1 was analyzed into 1 assay endpoint. This assay endpoint, BSK_3C_ICAM1, was analyzed with bidirectional fitting relative to DMSO as the negative control and baseline of activity. Using a type of binding reporter, gain or loss-of-signal activity can be used to understand changes in the signaling as they relate to the gene ICAM1. Furthermore, this assay endpoint can be referred to as a primary readout, because this assay has produced multiple assay endpoints where this one serves a signaling function. To generalize the intended target to other relatable targets, this assay endpoint is annotated to the cell adhesion molecules intended target family, where the subfamily is Immunoglobulin CAM.
# The levels of cell surface (or secreted, indicated by the prefix "s") biomarker endpoints were measured by ELISA. Overt cytotoxicity to cells in confluent adherent cultures (all systems other than the BT system) was assessed by measuring total protein levels using sulforhodamine B (SRB) staining in parallel cultures at the time of biomarker measurements, indicated as SRB endpoints. For proliferation assays for adherent cell types, individual cell types are cultured at sub-confluence and relative cell numbers quantified by SRB staining at time points optimized for each system (48 h: 3C and CASM3C systems; 72 h: BT and HDF3CGF systems; 96 h: SAg system). SRB was performed by staining cells with 0.1% SRB after fixation with 10% TCA and reading wells at 560 nm.Viability and proliferation of PBMC (T cells) was quantified by Alamar Blue reduction for the SAg and BT systems. For PBMC viability (referred to as PBMC Cytotoxicity within the assay endpoint names), cells were plated (75,000/well in a 96-well plate) and then chemical samples added for 1 h before addition of activators, SEB and TSST-1 (20 ng/mL final concentration each). Cells were incubated for 90 h. Then, Alamar Blue (20 uL/well) (Invitrogen, Cat DAL1100) was added for 6 h, and the plates were read with a fluorescence microplate reader at 546/580 nm (excitation/emission). For PBMC proliferation, cells were plated and activated as above but incubated for only 16 h prior to addition of Alamar Blue. Plates were read after 6 h.
Compound,outcome,AC50
CCCCC(CC)COC(=O)c1ccccc1C(=O)OCC(CC)CCCC (stereo not given),inactive,
CCCCNC(=O)OCC#CI,,29.8 µM (active) and 30 µM (active)
O=C(Nc1ccccc1)Nc1ccnc(Cl)c1,inactive,
Cc1cc(Cl)ccc1OCC(=O)O,inactive,
CNC(=O)ON=CC(C)(C)SC,inactive,
C=CCC1=C(C)[C@@H](OC(=O)[C@@H]2[C@@H](C=C(C)C)C2(C)C)CC1=O,inactive,
CC1COC(Cn2cncn2)(c2ccc(Oc3ccc(Cl)cc3)cc2Cl)O1 (stereo not given),,36.2 µM (active)
CCCN(CCC)c1c([N+](=O)[O-])cc(S(N)(=O)=O)cc1[N+](=O)[O-],,41.3 µM (active) [middle of 4 runs]
CCc1nn(C)c(C(=O)NCc2ccc(C(C)(C)C)cc2)c1Cl,inactive,
Fc1ccc(Oc2ccnc3cc(Cl)cc(Cl)c23)cc1,,29.9 µM (active)
CCOP(=S)(OCC)SCn1c(=O)oc2cc(Cl)ccc21,inactive,
COP(=S)(OC)Oc1nc(Cl)c(Cl)cc1Cl,inactive,
CCCC1COC(Cn2cncn2)(c2ccc(Cl)cc2Cl)O1 (stereo not given),inactive,
COC(=O)N(OC)c1ccccc1COc1ccn(-c2ccc(Cl)cc2)n1,inactive,
Cc1c(F)c(F)c(COC(=O)C2C(/C=C(\Cl)C(F)(F)F)C2(C)C)c(F)c1F (stereo not given),inactive,
CCOC(=O)C(Cl)Cc1cc(-n2nc(C)n(C(F)F)c2=O)c(F)cc1Cl (stereo not given),inactive,
CC(Oc1ccc(Cl)cc1Cl)C(=O)O (stereo not given),inactive,
N#CC(CCc1ccc(Cl)cc1)(Cn1cncn1)c1ccccc1 (stereo not given),inactive,
CC(C)C1(C)N=C(c2nc3ccccc3cc2C(=O)O)NC1=O (stereo not given),inactive,
N#Cc1cc(Br)c(O)c(Br)c1,inactive,

Compound,outcome,AC50
CCON=C(CC)C1=C(O)CC(c2c(C)cc(C)cc2C)CC1=O (stereo not given),inactive,
CCCCNC(=O)n1c(NC(=O)OC)nc2ccccc21,inactive,
CC1=C(C(=O)Nc2ccccc2)SCCO1,inactive,
CC(C)(C)c1ccc(CSc2cnn(C(C)(C)C)c(=O)c2Cl)cc1,inactive,
OC(c1ccc(Cl)cc1)(c1cncnc1)c1ccccc1Cl (stereo not given),inactive,
COC(=O)c1ccccc1C(=O)OC,inactive,
CS/C(C)=N/OC(=O)N(C)SN(C)C(=O)O/N=C(\C)SC,,31.6 µM (active)
COc1cnc(OC)n2nc(NS(=O)(=O)c3c(OCC(F)F)cccc3C(F)(F)F)nc12,inactive,
CN(C)C(=S)SSC(=S)N(C)C,,32.1 µM (active)
CO/C=C(/C(=O)OC)c1ccccc1Oc1cc(Oc2ccccc2C#N)ncn1,inactive,32.6 µM (active)
CCOC(=O)CC(SP(=S)(OC)OC)C(=O)OCC (stereo not given),inactive,
O=C(O)COc1nc(Cl)c(Cl)cc1Cl,inactive,
CCNc1nc(Cl)nc(NCC)n1,inactive,
CON(C)C(=O)Nc1ccc(Cl)c(Cl)c1,inactive,
COC(=O)C=C(C)OP(=O)(OC)OC,inactive,
CCOc1cc(Oc2ccc(C(F)(F)F)cc2Cl)ccc1[N+](=O)[O-],inactive,
C=CCC1=C(C)C(OC(=O)C2C(C=C(C)C)C2(C)C)CC1=O (stereo not given),inactive,
CC(C)Oc1cc(-n2nc(C(C)(C)C)oc2=O)c(Cl)cc1Cl,inactive,
CCCCOC(=O)c1ccccc1C(=O)OCCCC,inactive,
